Consider twelve molecules from PubChem BioAssay (NCATS).

Assay [1] can be described thus: High-throughput drug toxicity screening in the BPDCN cell line Cal-1 (AID 1224825; call rule not given here). Conditions: Cal-1 BPDCN cell viability, qHTS; at 45.8 µM (top of the series) unless noted. The method in brief: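 Exponentially growing Cal-1 cells, 500 per well in phenol red-free RPMI with 10% FBS, were exposed to compounds for 48 h at 37 °C, 5% CO2. Viability was read by CellTiter-Glo luminescence and normalised to DMSO (100%) and 9.2 uM bortezomib (0%).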

Assay [2] is described as follows: qHTS assay for measurement of the activity of small molecule inhibitors on Zika virus induced Caspase-3 activity in human iPSC derived neural progenitor cells (hNPCs) (AID 1224857). Further: nearly all actives have a fitted effect of over 65% in size. Further: potency means the concentration at half of the fitted maximal effect. The essentials: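 Values are percent inhibition of virus-induced caspase-3/7 signal, scaled between uninfected cells and ZIKV-infected cells. Infection used 2 FFU/cell for 6 h after 1 h compound exposure.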

Assay [3] in a line: qHTS assay for measurement of the activity of small molecule inhibitors on Zika virus induced Caspase-3 activity in human astrocytoma cells (AID 1224859). Further: potency means the concentration at half of the fitted maximal effect. The method in brief: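 Compound added 1 h pre-infection; ZIKV 2 FFU/cell on SNB-19 cells, 6 h, 37 C/5% CO2. Caspase-Glo 3/7 luminescence; values as % inhibition of ZIKV-induced caspase activity.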
(In qHTS, concentration-response curves come from the screen itself.)

Assay [4] can be described thus: qHTS Screen of the MIPE 4.0 Collection Against Ewings Sarcoma (TC32) (AID 1259256). Further: nearly all actives have a fitted effect of over 45% in size. Further: potency means the concentration at half of the fitted maximal effect. The method in brief:
(§1)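 Compound titrations go onto adherent log-phase cells 4 h after seeding, incubate 48 h at 37C, then CellTiter-Glo luminescence reports viability relative to DMSO and cell-free controls.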

Assay [5] in a line: qHTS assay to identify small molecule inhibitors of chordoma cells - UCH-1 (AID 1259355). Further: on the % scale 0 is the no-effect control and ±100 the full control effect; nearly all actives have a fitted effect of over 55% in size. The essentials:
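Luminescent ATP read-out (CellTiter-Glo, 30min at room temperature) measured viability of UCH-1 cells exposed for 48hr to test drugs at 15 concentrations, co-dosed with a five-agent combination of auranofin, camptothecin, doxorubicin, rubitecan and topotecan.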

The nature of assay [6]: qHTS assay to identify small molecule inhibitors of chordoma cells - UCH-2 (AID 1259356). Further: on the % scale 0 is the no-effect control and ±100 the full control effect.
Assay [7] can be described thus: P-glycoprotein substrates identified in KB-8-5-11 adenocarcinoma cell line, qHTS therapeutic library screen (AID 1346987). Further: nearly all actives have a fitted effect of over 65% in size. The essentials:
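P-gp-mediated resistance screen: KB-8-5-11 cells treated 72 h with compounds in dose-response. CellTiter-Glo viability.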

Assay [8] is described as follows: NS1 protein of Zika virus - qHTS assay to identify small molecule inhibitors in human HEK 293 cells (AID 1347053).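 Further: plate controls were infected untreated cells for no effect and uninfected cells for full effect; nearly all actives have a fitted effect of over 55% in size.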 The essentials:
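HEK 293; 20 h pre-culture, 37 C/5% CO2; cpd 1 h pre-infection; ZIKV MR766, MOI = 0.5, 24 h, 37 C; TR-FRET NS1 readout (two anti-NS1 Abs); norm. to no-virus vs infected.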

Assay [9] in a line: qHTS Screen of the MIPE 4.0 Collection Against Ewings Sarcoma (EW8) (AID 1259255). Further: nearly all actives have a fitted effect of over 35% in size. Further: potency means the concentration at half of the fitted maximal effect.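 On viability: 100% = DMSO-treated cells and 0% = medium-only wells without cells.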 The method in brief: as §1
A short description of assay [10]: qHTS Screen of the MIPE 4.0 Collection Against Ewings Sarcoma (TC71) (AID 1259253). Further: nearly all actives have a fitted effect of over 40% in size. Further: potency means the concentration at half of the fitted maximal effect. The essentials: as §1
The target in assay [11] is Atrial natriuretic peptide receptor 1 (Homo sapiens) (UniProt P16066). As to the kind of experiment: Natriuretic polypeptide receptor (hNpr1) antagonism - Pilot screen (AID 1347049; calls by dose curve;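 further: agonist-evoked cGMP luminescence read 20 min after hNppA addition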; further: potency means the concentration at half of the fitted maximal effect). The method in brief: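 HEK293 cells co-expressing hNpr1 and the GloSensor pGS-40F cGMP luciferase sensor were preloaded with 2% GloSensor reagent for 2 h. Compounds were added for 30 min at room temperature, then cells were stimulated with 0.1 nM hNppA for 20 min before luminescence readout.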
Chain of Atrial natriuretic peptide receptor 1 (Homo sapiens) (P16066 whole entry, looked up): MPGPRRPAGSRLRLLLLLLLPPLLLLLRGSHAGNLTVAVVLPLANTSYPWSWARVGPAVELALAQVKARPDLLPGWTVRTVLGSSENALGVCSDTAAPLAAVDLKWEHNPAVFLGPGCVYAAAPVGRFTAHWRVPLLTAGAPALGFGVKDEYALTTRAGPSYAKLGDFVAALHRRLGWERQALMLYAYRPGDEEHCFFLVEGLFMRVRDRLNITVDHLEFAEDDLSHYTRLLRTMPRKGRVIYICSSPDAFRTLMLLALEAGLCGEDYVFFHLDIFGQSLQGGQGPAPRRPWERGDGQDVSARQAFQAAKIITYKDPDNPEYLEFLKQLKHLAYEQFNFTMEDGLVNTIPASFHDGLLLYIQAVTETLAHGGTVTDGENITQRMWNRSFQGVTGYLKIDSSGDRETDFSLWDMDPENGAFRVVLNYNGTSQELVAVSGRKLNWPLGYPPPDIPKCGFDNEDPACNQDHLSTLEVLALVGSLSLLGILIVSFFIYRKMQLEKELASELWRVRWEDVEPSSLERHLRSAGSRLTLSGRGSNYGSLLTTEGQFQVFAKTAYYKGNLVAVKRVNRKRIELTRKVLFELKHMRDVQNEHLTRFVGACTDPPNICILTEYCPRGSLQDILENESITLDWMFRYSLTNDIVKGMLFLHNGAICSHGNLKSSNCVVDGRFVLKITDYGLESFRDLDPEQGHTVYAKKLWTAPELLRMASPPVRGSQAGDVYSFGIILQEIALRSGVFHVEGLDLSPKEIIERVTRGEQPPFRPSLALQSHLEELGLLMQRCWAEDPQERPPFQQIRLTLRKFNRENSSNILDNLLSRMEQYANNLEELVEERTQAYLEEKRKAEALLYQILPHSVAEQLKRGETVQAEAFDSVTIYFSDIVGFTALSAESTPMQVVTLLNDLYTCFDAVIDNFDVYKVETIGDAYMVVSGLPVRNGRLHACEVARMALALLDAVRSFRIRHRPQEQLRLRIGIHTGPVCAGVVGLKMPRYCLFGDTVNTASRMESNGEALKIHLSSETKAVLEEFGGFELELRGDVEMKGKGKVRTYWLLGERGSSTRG

Assay [12] concerns the target Tyrosine-protein phosphatase non-receptor type substrate 1 (Homo sapiens) + Leukocyte surface antigen CD47 (Homo sapiens) (UniProt P78324+Q08722). As to the kind of experiment: CD47-SIRPalpha protein protein interaction - LANCE assay qHTS validation (AID 1347057; active means well fitted curve in the direction sought with a large enough effect in the signal ratio, with a control signal flat, not every such curve was filed as active; the % refers to the signal ratio; further: 0% is about no effect). The essentials:
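First, His-tagged CD47 and Eu-labelled anti-His antibody met the compound for 30 min; next, site-specifically biotinylated SIRPalpha was added for 30 min; finally streptavidin-APC was added before reading the TR-FRET ratio.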
(In TR-FRET formats the signal depends on donor and acceptor labels being close together.)

Assay [13] in a line: qHTS Screen of the MIPE 4.0 Collection Against Ewings Sarcoma (RDES) (AID 1259252). Further: nearly all actives have a fitted effect of over 35% in size. Further: potency means the concentration at half of the fitted maximal effect. The essentials:
as §1

A short description of assay [14]: P-glycoprotein substrates identified in KB-3-1 adenocarcinoma cell line, qHTS therapeutic library screen (AID 1346986). Further: nearly all actives have a fitted effect of over 60% in size. The method in brief:
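KB-3-1 parental cells and P-gp-overexpressing KB-8-5-11 (colchicine omitted during assay) plated at 500 cells/well, dosed in dose-response, incubated 72 h at 37 degree C. CellTiter-Glo luminescence read; KB-8-5-11 also tested with tariquidar.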

Several values for one entry are separate records, joined by “and”; a condition that tells them apart may be missing. Equal entries are not always repeated. Inconclusive results are not listed. A structure can be active in one record and inactive in another. Activity calls are given as the source filed them. Unless noted, the call rests on the fitted dose curve; in most records, active means well fitted curve in the direction sought with a large enough effect; inconclusive means small, poorly fitted or top-dose-only effect, or another doubt; inactive means no such curve, though single readings can be large; an effect the other way counts as inactive or inconclusive.

Chain of Tyrosine-protein phosphatase non-receptor type substrate 1 (Homo sapiens) + Leukocyte surface antigen CD47 (Homo sapiens) (P78324 whole entry, looked up): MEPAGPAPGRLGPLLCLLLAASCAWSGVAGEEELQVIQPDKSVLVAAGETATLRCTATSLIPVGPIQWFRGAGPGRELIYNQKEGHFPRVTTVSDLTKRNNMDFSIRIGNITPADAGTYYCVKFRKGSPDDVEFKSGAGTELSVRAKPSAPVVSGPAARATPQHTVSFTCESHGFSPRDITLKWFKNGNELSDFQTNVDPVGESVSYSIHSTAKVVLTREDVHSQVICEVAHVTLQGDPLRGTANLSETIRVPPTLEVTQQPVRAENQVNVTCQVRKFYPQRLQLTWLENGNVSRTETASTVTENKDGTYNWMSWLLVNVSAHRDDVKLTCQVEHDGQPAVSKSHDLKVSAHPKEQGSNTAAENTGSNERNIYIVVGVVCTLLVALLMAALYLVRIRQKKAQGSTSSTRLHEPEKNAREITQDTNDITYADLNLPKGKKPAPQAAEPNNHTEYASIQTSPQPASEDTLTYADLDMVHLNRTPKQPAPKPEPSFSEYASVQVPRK
Chain of Tyrosine-protein phosphatase non-receptor type substrate 1 (Homo sapiens) + Leukocyte surface antigen CD47 (Homo sapiens) (Q08722 whole entry, looked up): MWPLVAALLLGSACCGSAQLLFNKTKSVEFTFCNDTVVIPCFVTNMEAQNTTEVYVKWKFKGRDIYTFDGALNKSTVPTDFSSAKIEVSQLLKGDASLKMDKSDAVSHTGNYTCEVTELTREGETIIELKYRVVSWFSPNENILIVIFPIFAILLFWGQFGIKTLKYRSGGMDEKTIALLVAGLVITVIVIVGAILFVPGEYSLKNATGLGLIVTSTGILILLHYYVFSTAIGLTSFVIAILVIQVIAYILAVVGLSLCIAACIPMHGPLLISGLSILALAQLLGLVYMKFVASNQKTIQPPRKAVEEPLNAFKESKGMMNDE

Regarding `COC1=C(OC)C(=O)C(CCCCCCCCCCO)=C(C)C1=O`, the viability (% of control) in assay [1] turned out to be 24.2%. For the same molecule, the Potency result in assay [2], in [3], in assay [5], in assay [6], in assay [7] and in assay [8] was “inactive” throughout. For the same molecule, the Potency in [4] is 26.4 µM (active).

Consider `NC(=O)Cc1cccc(C(=O)c2ccccc2)c1N`, for which, in assay [1], the viability (% of control) came to 114%. In addition, the Potency entry in assay [2], in assay [3], in [9] and in [8] was “inactive” each time. Also, the Potency in [4] is 4.69 µM (active).

Take `Nc1nc(OCc2ccccc2)c2[nH]cnc2n1`: the viability (% of control) in assay [1] was 39.4%. Besides, the Potency result in [2], in assay [3], in assay [7], in [11] and in assay [8] was “inactive” each time. For the same molecule, the Potency in [10] was 13.2 µM (active); in [9] it was 26.4 µM (active). Moreover, in [12], the result was inactive.

Take `CCCCCCCCOc1ccccc1C(=O)Nc1ccc(C(=O)OCC[N+](C)(CC)CC)cc1`: the viability (% of control) in assay [1] came out at 14.9%. Moreover, the Potency in assay [2] is 16.6 µM (active) and inactive; in [9], 16.6 µM (active). The Potency result in assay [3], in assay [13], in [5] and in assay [6] was “inactive” throughout.

In the case of `Nc1cc(C(Cl)=C(Cl)Cl)c(S(N)(=O)=O)cc1S(N)(=O)=O`, in assay [1], the viability (% of control) turned out to be 106%. The Potency entry in assay [2], in assay [3], in [9], in assay [4], in assay [5] and in assay [6] was “inactive” in each case. Further, the Potency result in [7] and in [8] was “inactive” in each case.

Regarding `CC(S)C(=O)NCC(=O)O` (stereo not drawn), in assay [1], the viability (% of control) worked out at 100%. Also, the Potency entry in assay [2], in assay [3], in assay [9], in [4], in assay [5] and in [6] was “inactive” each time. Besides, in [7], the Potency result is “inactive”.

`Cc1cc(O)c2c(c1)C(=O)c1cc(O)cc(O)c1C2=O`: the viability (% of control) in [1] amounted to 109%. In addition, the Potency in assay [2] was 9.35 µM (active) and 2.51 µM (active); in assay [3] it was 9.35 µM (active); in assay [11], 23.9 µM (active). Moreover, the Potency entry in [10], in [9] and in assay [4] was “inactive” in each case. In addition, the result in [12] was inactive.

For `CCN(CC)CCOc1ccc(Cc2ccccc2)cc1`, the viability (% of control) in assay [1] is 100%. The Potency result in [2], in assay [3], in assay [5], in [6] and in [8] was “inactive” throughout. For the same molecule, in [13], the Potency was 18.7 µM (active).

For `O=C1NC(=O)C(c2ccccc2[N+](=O)[O-])=C1Nc1ccc(O)c(Cl)c1`, the viability (% of control) in [1] came out at 36.6%. Also, the Potency in assay [2] and in [13] was 20.9 µM (active) in each case. Moreover, the Potency entry in assay [3], in [14], in assay [7], in [11] and in [8] was “inactive” in each case. Besides, the result in assay [12] was inactive.

In the case of `CCOC(=O)c1c(C)n(C)c2ccc(O)cc12`, the viability (% of control) in [1] came to 87.8%. The Potency entry in assay [2], in assay [3], in assay [4], in assay [5], in assay [6] and in [7] was “inactive” in each case. In [8], the Potency entry is “inactive”.

Regarding `CC(C)Oc1ccc2c(=O)c(-c3ccccc3)coc2c1`, the viability (% of control) in assay [1] was 102%. The Potency was 10.5 µM (active) in [2]; 10 µM (active) and 11.8 µM (active) in [3]. Also, the Potency result in assay [9], in assay [4], in [5], in assay [6] and in assay [8] was “inactive” throughout.

With `CC(=O)Nc1ccc(O)cc1`, in assay [1], the viability (% of control) stood at 33.3%. In addition, the Potency entry in [2], in assay [3], in [13], in assay [7] and in assay [8] was “inactive” each time.
